# Compound activity from PubChem BioAssay.
# TRb SRC2 PPI: qHTS for Inhibitors of the Interaction of Thyroid Hormone Receptor and Steroid Receptor Coregulator 2. Thyroid hormone receptor beta (Homo sapiens), P10828. TRbeta-SRC2 peptide binding, fluorescence polarization; receptor liganded with 1 µM T3. Potency, µM (highest dose often 106 µM), for the others: at the top dose activity change, negative = inhibition, usual class: inhibitors. hit rate 0.065% among 280,000;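 also: potency is read from the fitted curve at half-maximal effect; plate controls were bound peptide for no effect and peptide without receptor for full effect; nearly all actives have a fitted effect of over 50% in size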
# Target sequence (P10828 whole entry, looked up): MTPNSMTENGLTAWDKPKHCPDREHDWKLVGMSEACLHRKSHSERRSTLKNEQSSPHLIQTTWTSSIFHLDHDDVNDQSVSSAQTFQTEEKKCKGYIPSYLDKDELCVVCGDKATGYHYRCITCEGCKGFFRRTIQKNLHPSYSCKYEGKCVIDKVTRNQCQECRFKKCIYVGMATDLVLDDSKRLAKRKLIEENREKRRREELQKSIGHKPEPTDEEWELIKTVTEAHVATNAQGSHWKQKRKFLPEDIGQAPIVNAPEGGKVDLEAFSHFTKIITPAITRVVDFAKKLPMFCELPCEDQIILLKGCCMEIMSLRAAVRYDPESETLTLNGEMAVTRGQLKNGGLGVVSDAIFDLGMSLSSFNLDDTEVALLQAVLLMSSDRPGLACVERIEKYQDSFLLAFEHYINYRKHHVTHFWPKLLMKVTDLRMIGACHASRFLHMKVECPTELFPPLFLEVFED
#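 Fluorescence polarization of 20 nM Texas Red SRC2 peptide with 0.6 uM human TRb ligand-binding domain, in Tris buffer with 1uM T3 and 5% DMSO. Incubated 5 hr ambient; normalized to unbound and bound controls.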
# TexasRed fluor: Total Fluorescence Counterscreen for Inhibitors of the Interaction of Thyroid Hormone Receptor and Steroid Receptor Coregulator 2; TRb/SRC2 Texas Red total fluorescence interference; Potency, µM (highest dose often 106 µM), inactives show top-dose fluorescence change, negative = quenching; hit rate 0.29% among 280,000; AID 1479, 2009; active = well fitted curve in either direction with a large enough effect; inconclusive = small, poorly fitted or top-dose-only effect; also: potency is read from the fitted curve at half-maximal effect; % is scaled to controls: 0 for no effect and ±100 for the full control effect
#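 Flags fluorescent or light-absorbing compounds by total fluorescence, S + 2P, at 555 nm excitation and 632 nm emission. Mixture: 20 nM Texas Red SRC2 peptide, 0.6 uM human TRb LBD, 1 uM T3, 5% DMSO; compound exposure 5 h at ambient temperature.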
# HTT cytoprotect: qHTS Multiplex Assay to Identify Dual Action Probes in a Cell Model of Huntington: Cytoprotection (ATP); Potency, µM (doses to about 56.4 µM), for inactives: cytoprotection (ATP increase), actives largely listed as activators; PC12 HTT-Q103 induced, cytoprotection, ATP luminescence, 40 h; hit rate 0.14% among 230,000; also: potency is read from the fitted curve at half-maximal effect; % of control where 0% means no effect; nearly all actives have a fitted effect of over 45% in size
#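 Quantitative HTS on tebufenozide-induced (100 nM) PC12 cells expressing HTTQ103 exon 1–GFP; compounds tested as a concentration series; survival measured via cellular ATP.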
# HTT aggregate: qHTS Multiplex Assay to Identify Dual Action Probes in a Cell Model of Huntington: Aggregate Formation (GFP); Potency, µM (doses to about 46.1 µM), without a hit: at the top dose activity change, negative = inhibition, usual class: inhibitors; AID 1688, 2009; PC12 HttQ103-GFP aggregates, Acumen cytometry, 40 h; hit rate 1.1% among 220,000; also: potency is read from the fitted curve at half-maximal effect; % is scaled to controls: 0 for no effect and ±100 for the full control effect; nearly all actives have a fitted effect of over 60% in size
#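 Aggregates are detected as GFP objects 1–25 µm with signal 6 STDEV over background in lysates of induced PC12 cells. These carry Huntingtin exon 1 with 103 glutamines fused to GFP under an ecdysone promoter; compounds titrated.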
# Coupling enz: qHTS Assay for Inhibitors of Fructose-1,6-bisphosphate Aldolase from Giardia Lamblia: Coupling assay counterscreen. coupling enzyme system counterscreen, AmpLite Red fluorescence. activity change, negative = inhibition, % at 58.2 µM, hits read low. hit rate 0.67% among 290,000. AID 2472, 2010; in the data active = activity change below about -30%; also: % is scaled to controls: 0 for no effect and ±100 for the full control effect
#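 Fluorescence at 525 nm excitation and 598 nm emission measured inhibition of the coupled detection system without aldolase. Compounds (at 57.5 uM final) were preincubated 10 min at room temperature with coupling enzyme reagent before a 20 min substrate/AmpLite Red step.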
# JMJD2E inh: qHTS Assay for Inhibitors of Human Jumonji Domain Containing 2E (JMJD2E). Lysine-specific demethylase 4E (Homo sapiens), B2RXH2. JMJD2E catalytic domain, FDH-coupled NADH fluorescence (FDH is formaldehyde dehydrogenase). Potency, µM (top dose mostly 57.1 µM), for inactives: top-dose activity change, negative = inhibition, most hits filed as inhibitors. hit rate 1.6% among 230,000. AID 2147, 2009; active = well fitted inhibition curve with a large enough effect, not every such curve was filed as active; inconclusive = small, poorly fitted or top-dose-only effect, or another doubt; inactive = no such curve, though single readings can be large or run the other way;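 also: potency is read from the fitted curve at half-maximal effect; 0% = wells with enzyme and -100% = buffer wells without enzyme; nearly all actives have a fitted effect of over 50% in size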
# Starred values were filed as active, the others as inactive; ? = inconclusive; . = no result given; ! = not confirmed by another sample; [ ] = remark or other dose. The list is not random: actives were taken first. Their share in the collection is about 2%. Unless noted, calls follow the shape of the dose curve; as a rule, active = well fitted curve in the direction sought with a large enough effect; inconclusive = small, poorly fitted or top-dose-only effect, or another doubt; inactive = no such curve, though single readings can be large; an effect the other way counts as inactive or inconclusive.
SMILES,TRb SRC2 PPI,TexasRed fluor,HTT cytoprotect,HTT aggregate,Coupling enz,JMJD2E inh
COc1ccc(NC2C=CS(=O)(=O)C2)c(OC)c1 (centres undefined),-8.7%,7.4%,-1.3%[0.074 µM],5.7%,-41.4*,1.4%
CO[C@H]1COC(=O)[C@H]2CCCN2C(=O)C/C=C\[C@@H](C)[C@H](OC)COC(=O)[C@@H](OCc2ccccc2)/C=C\[C@@H]1C,4.6%[11.2 µM],-0.1%[11.2 µM],8.3%[10 µM],.,-0.3,.
COc1cccc(NC(=O)CSc2nc3ccccc3c(=O)n2CCCC(=O)NCCCN2CCOCC2)c1,-11.4%,-6.1%,-46.4%,-20.5%,2.8,-17.4%
COC(=O)CCC(=O)OC1(C)C(=O)C2=CN(CC3CC3)C(c3ccc(OC)cc3)=CC2=C(Br)C1=O (centres undefined),4.3%[11.2 µM],-3.5%[11.2 µM],-38.9%[10 µM],-1.8%[9.22 µM],-32.2*,12.6µM*
C/C(=N\Nc1cc(-c2ccccc2)nc(-c2ccccc2)n1)c1ccc(O)c(C)c1,13.1%,10.1%,-7.5%[10 µM],0.7%,-0.1,-3.5%
O=S(=O)(c1ccccc1)N1CCN(c2ccccc2)CC1,.,.,.,.,3.0,.
COc1ccc(-n2cc(-c3ccc(OC(F)F)cc3)[n+]3c2CCCCC3)cc1,-1.0%,-1.9%,-4.6%[10 µM],15.8µM*,-0.6,4.9%
CCCCCc1c(C)nc(NCc2ccccc2)[nH]c1=O,1.4%,-4.8%,-13.4%[0.074 µM],31.6µM*,-0.4,-19.2%
CC1=CC(=O)c2ccccc2C1=O,0.7%,-0.1%,-368.4%,-96.5%,-32.6*!,-29.3%
COC(=O)N1CC=CC1(C)C(=O)NCC1CC1 (centres undefined),5.7%,-1.5%,12.6µM*,.,4.2,-3.4%
Cc1oc(/C=N/NC(=O)CC2(C)OCCO2)cc1Br,5.1%,-0.8%,20.7%[10 µM],28.2%,1.5,-1.0%
CCNc1nc(NC(C)C)nc(N(C#N)Cc2ccccc2)n1,4.0%,-1.8%,1.6%[10 µM],9.4%,0.9,4.1%
Oc1ccc(N=C/C=C/c2ccc(Br)cc2)cc1-c1nc2ccccc2s1,2.2%,-11.6%,?,5.6%,-11.0,14.1µM*
CC(=O)N/N=C/c1c(C)[nH]n(-c2ccccc2)c1=O,3.1%,0.3%,-55.1%,?,-7.1,?
CCc1cc(C(=O)c2ccc(OC)cc2)c(N)s1,-3.9%,-0.5%,.,0.112µM*,-1.2,4.2%
COc1ccc(CC(=O)Nc2cccc(-c3nnc(-c4ccccc4)o3)c2)cc1OC,-4.7%,-1.9%,-148.9%[0.074 µM],22.4µM*,1.1,-1.2%
CCCn1c(=O)c2sccc2n2c(CCCC(=O)Nc3ccccc3F)nnc12,2.4%,-1.6%,.,.,.,.
